Results filed as inconclusive are left out. Calls of active or inactive are those of the source. How the source made its calls, unless noted: active means hit-call score of the fitted dose curve at least 0.9, where 1 is the maximum; inconclusive means response in the unintended direction; inactive means score below 0.9.
Tests used:
[1] = target: Retinoic acid receptor RXR-alpha (Homo sapiens) (UniProt P19793); assay: OT_NURR1_NURR1RXRa_1440: Odyssey Thera (OT) 24-hour HEK293T Protein Complementation Assay for Nurr1/retinoid X receptor (RXR) (AID 2283386)
Summary of the method: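 Fluorescence PCA read-out; HEK293T; 24 h post-dose; bait/prey fused to reporter fragments; gain-of-signal fit vs DMSO negative control.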

[2] = target: Peroxisome proliferator-activated receptor gamma (Homo sapiens) (UniProt P37231); assay: OT_PPARg_PPARgSRC1_0480: Odyssey Thera (OT) 8-hour Protein-Complementation Assay for Peroxisome Proliferator-activated Receptor Gamma / SRC-1 Co-activator (AID 2283387);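 further: nuclear to cytoplasmic split Venus YFP fluorescence ratio reporting PPARg SRC-1 interaction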
Summary of the method: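 HEK293T transiently transfected with PPARg and SRC-1 fused to Venus YFP fragments, compounds 8 h at 37C. Fixed, Draq5-stained cells imaged; nuclear/cytoplasmic 488 nm fluorescence ratio over at least 350 cells per image; gain fitted versus DMSO.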

[3] = target: Peroxisome proliferator-activated receptor gamma (Homo sapiens) (UniProt P37231); assay: OT_PPARg_PPARgSRC1_1440: Odyssey Thera (OT) 24-hour Protein-Complementation Assay for Peroxisome Proliferator-activated Receptor Gamma/ SRC-1 Co-activator (AID 2283388)
Summary of the method: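 Transient HEK293T, YFP fragments 1-158/159-239 (mutant IFP1/IFP2) fused to PPARg/SRC-1; 24 h dosing; fix 4% formaldehyde, Draq5; Opera imaging 488/635 nm; N/C ratio, gain vs DMSO.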

[4] = CEETOX_H295R_11DCORT: CeeTox H295R High-throughput Steroidogenesis Assay for 11-Deoxycortisol (11DCORT) (AID 2283432; active means hit-call score of the fitted dose curve at least 0.9, where 1 is the maximum; inactive means score below 0.9;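 on AC50: 11-deoxycortisol secreted into the medium measured by LC-MS/MS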); conditions: actives raise or lower the signal
Summary of the method: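 H295R cells prestimulated 48 h with 10 uM forskolin, then exposed 48 h to chemical in 0.1% DMSO. 11-Deoxycortisol in medium quantified by HPLC-MS/MS after MTBE extraction; bidirectional fit versus DMSO. MTT viability read in same wells.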

[5] = CEETOX_H295R_OHPREG: CeeTox H295R High-throughput Steroidogenesis Assay for OH-Pregnenolone (OHPREG) (AID 2283434; active means hit-call score of the fitted dose curve at least 0.9, where 1 is the maximum; inactive means score below 0.9); conditions: actives raise or lower the signal
Summary of the method: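 Readout: HPLC-MS/MS of 17alpha-hydroxypregnenolone in medium after 48 h chemical exposure of H295R cells pretreated with forskolin. Values fitted bidirectionally relative to DMSO; chemicals reducing viability to 20–70% were retested after 10-fold dilution.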

[6] = CEETOX_H295R_OHPROG: CeeTox H295R High-throughput Steroidogenesis Assay for OH-Progesterone (OHPROG) (AID 2283435; active means hit-call score of the fitted dose curve at least 0.9, where 1 is the maximum; inactive means score below 0.9); conditions: actives raise or lower the signal
Summary of the method: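 HPLC-MS/MS quantification of 17alpha-hydroxyprogesterone secreted by H295R cells after 48 h chemical exposure, following 48 h 10 uM forskolin prestimulation. Gain or loss of signal fitted relative to DMSO. Viability checked by MTT in the same wells.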

[7] = CEETOX_H295R_ANDR: CeeTox H295R High-throughput Steroidogenesis Assay for Androstenedione (ANDR) (AID 2283436; active means hit-call score of the fitted dose curve at least 0.9, where 1 is the maximum; inactive means score below 0.9;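 further: human H295R adrenal cells exposed for 48 h with androstenedione measured in medium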); conditions: actives raise or lower the signal
Summary of the method: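 Steroidogenesis in H295R adrenal cells after 48 h dosing; androstenedione quantified by LC-MS/MS, with DMSO as negative control and baseline for bidirectional curve fitting.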

[8] = CEETOX_H295R_CORTISOL: CeeTox H295R High-throughput Steroidogenesis Assay for Cortisol (AID 2283438; active means hit-call score of the fitted dose curve at least 0.9, where 1 is the maximum; inactive means score below 0.9;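 further: cortisol secreted into medium quantified by LC-MS/MS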); conditions: actives raise or lower the signal
Summary of the method: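 Read-out: cortisol in culture medium by reverse-phase C18 HPLC with ESI-positive tandem MS, after MTBE liquid-liquid extraction. Cells: human adrenal H295R, forskolin-primed (10 uM, 48 h) before 48 h chemical exposure in 0.1% DMSO.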

[9] = CEETOX_H295R_DOC: CeeTox H295R High-throughput Steroidogenesis Assay for DOC (AID 2283439; active means hit-call score of the fitted dose curve at least 0.9, where 1 is the maximum; inactive means score below 0.9); conditions: actives raise or lower the signal
Summary of the method: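 Human adrenocortical H295R cells, passages up to 10, received 10 uM forskolin for 48 h before chemical addition. After another 48 h exposure in 0.1% DMSO, secreted DOC was measured by LC-MS/MS, with gain or loss fitted against DMSO controls.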

[10] = CEETOX_H295R_ESTRADIOL: CeeTox H295R High-throughput Steroidogenesis Assay for Estradiol (AID 2283440; active means hit-call score of the fitted dose curve at least 0.9, where 1 is the maximum; inactive means score below 0.9;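 further: estradiol secreted into medium quantified by LC-MS/MS after dansyl derivatisation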); conditions: actives raise or lower the signal
Summary of the method: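 Following OECD 456 with minor changes, H295R cells received 10 uM forskolin for 48 h and then test chemical for 48 h. Hormone output was read by HPLC-MS/MS, with cytotoxic concentrations diluted until MTT viability reached ≥70%.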

[11] = CEETOX_H295R_ESTRONE: CeeTox H295R High-throughput Steroidogenesis Assay for Estrone (AID 2283441; active means hit-call score of the fitted dose curve at least 0.9, where 1 is the maximum; inactive means score below 0.9;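 further: estrone secreted into medium measured by LC-MS/MS after dansyl derivatization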); conditions: actives raise or lower the signal
Summary of the method: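 Forskolin-stimulated H295R cells are treated 48 h with chemical, and estrone in the medium is measured by LC-MS/MS. Activity is fitted in both directions relative to DMSO controls, with chemicals diluted until MTT viability reaches at least 70%.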

Chain of Peroxisome proliferator-activated receptor gamma (Homo sapiens) (P37231 whole entry, looked up, the tested form may be a part): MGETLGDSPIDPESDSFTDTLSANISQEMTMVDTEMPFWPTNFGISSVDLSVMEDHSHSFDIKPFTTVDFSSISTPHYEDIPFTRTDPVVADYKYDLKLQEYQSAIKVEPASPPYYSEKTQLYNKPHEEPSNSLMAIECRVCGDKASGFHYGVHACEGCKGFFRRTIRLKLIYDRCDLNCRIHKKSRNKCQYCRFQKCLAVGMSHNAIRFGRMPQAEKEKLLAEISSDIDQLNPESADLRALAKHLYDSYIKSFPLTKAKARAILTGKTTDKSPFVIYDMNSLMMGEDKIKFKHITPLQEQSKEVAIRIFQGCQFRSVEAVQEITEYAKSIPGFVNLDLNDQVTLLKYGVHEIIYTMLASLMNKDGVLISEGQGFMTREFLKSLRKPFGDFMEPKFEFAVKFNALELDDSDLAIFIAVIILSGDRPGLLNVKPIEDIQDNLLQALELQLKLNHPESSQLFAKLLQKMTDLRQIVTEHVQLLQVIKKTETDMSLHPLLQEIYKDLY
Chain of Retinoic acid receptor RXR-alpha (Homo sapiens) (P19793 whole entry, looked up, the tested form may be a part): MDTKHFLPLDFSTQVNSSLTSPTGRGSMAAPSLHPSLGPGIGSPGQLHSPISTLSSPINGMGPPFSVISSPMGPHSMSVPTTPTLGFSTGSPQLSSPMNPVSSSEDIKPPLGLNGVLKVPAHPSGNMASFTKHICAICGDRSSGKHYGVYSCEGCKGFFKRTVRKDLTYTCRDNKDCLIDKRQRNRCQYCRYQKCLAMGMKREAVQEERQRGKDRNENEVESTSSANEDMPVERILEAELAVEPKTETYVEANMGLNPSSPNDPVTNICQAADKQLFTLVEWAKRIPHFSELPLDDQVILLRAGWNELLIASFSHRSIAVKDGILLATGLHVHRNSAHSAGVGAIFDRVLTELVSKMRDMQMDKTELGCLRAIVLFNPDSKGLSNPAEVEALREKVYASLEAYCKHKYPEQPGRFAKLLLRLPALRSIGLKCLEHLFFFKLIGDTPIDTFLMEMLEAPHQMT

In the case of `CCCCCCCCCCCCCCCCCC(=O)OCC(CC)CCCC` (stereo not drawn), the outcome [1] is reported as “inactive”, the outcome [2] is reported as “inactive” and the outcome [3] is reported as “inactive”.
With `C=CC(C)(C)O` the outcome [4] was “inactive”, the outcome [5] was “inactive” and the outcome [6] was “inactive”. The outcome [7] was “inactive”, the outcome [8] was “inactive” and the outcome [9] was “inactive”. For the same compound, the outcome [10] was “inactive” and the outcome [11] was “inactive”.
In the case of `CCCC/C=C\CCCCCCCCCC=O`, the outcome [2] is reported as “inactive” and the outcome [3] is reported as “inactive”.
With `CCCCC[Si](OCC)(OCC)OCC` the outcome [2] was “inactive” and the outcome [3] was “inactive”.
With `NCCCCCCN` the outcome [2] was “inactive” and the outcome [3] was “inactive”.
In the case of `O=C(Cl)c1cccc(C(=O)Cl)c1`, the outcome [2] is reported as “inactive” and the outcome [3] is reported as “inactive”.
For `CCCCCOC(=O)CCC`, the outcome [2] was “inactive” and the outcome [3] was “inactive”.
For `Cc1ccc2n[nH]nc2c1`, the outcome [4] was “inactive”, the outcome [5] was “inactive” and the outcome [6] was “inactive”. The outcome [8] was “inactive”, the outcome [9] was “inactive” and the outcome [10] was “inactive”. The outcome [11] was “inactive”.
In the case of `CC(C)C[C@H]1C(=O)N2CCC[C@H]2[C@]2(O)O[C@](NC(=O)[C@@H]3C=C4c5cccc6[nH]c(Br)c(c56)C[C@H]4N(C)C3)(C(C)C)C(=O)N12`, the outcome [2] is reported as “inactive” and the outcome [3] is reported as “inactive”.
With `CCCCC(CC)COC(=O)/C=C\C(=O)OCC(CC)CCCC` (stereo not drawn) the AC50 [1] was 50 µM (active), the outcome [2] was “inactive” and the outcome [3] was “inactive”.
With `C=CC(C)(O)CCC=C(C)CCC=C(C)C` (stereo not drawn) the AC50 [1] was 50 µM (active) and the outcome [3] was “inactive”.
With `C=CCOc1nc(OCC=C)nc(OCC=C)n1` the outcome [1] was “inactive”, the outcome [2] was “inactive” and the outcome [3] was “inactive”. For the same compound, the AC50 [4] was 25.9 µM (active), the AC50 [5] was 38.6 µM (active) and the outcome [6] was “inactive”. For the same compound, the AC50 [8] was 29.3 µM (active) and the outcome [9] was “inactive”.

From PubChem BioAssay (EPA / NIEHS)
